Laboratory results taken from PubChem BioAssay AID2315 (National Center for Advancing Translational Sciences (NCATS), 2010).
Hit rate of the full screen: of about 290,000 compounds, about 27,000 (9.3%) were called active. The list comes from a sample in which actives are over-represented; it also holds similar structures and randomly drawn compounds. Unmarked numbers belong to inactive results. No stated cut-off is given here; in the data, active means inhibition mostly above about 28% (no sharp cut-off); inactive means mostly below about 43%.

Test: A qHTS for Small Molecule Inhibitors of Shiga Toxin; further: 0% is about no effect
Settings: Vero cells, Shiga toxin protein synthesis inhibition reporter; at 38.7 µM, stronger effect = higher value

| Structure (SMILES) | inhibition |
| --- | --- |
| COc1cccc(C(=O)Nc2nnc(S(=O)(=O)N3CCOCC3)s2)c1 | 7.84% |
| C=CCNC(=O)c1ccccc1SCc1c(C)noc1C | -38.8% |
| Cc1ccc(C(=O)NC(C)c2ccccc2)cc1Br (stereo unspecified) | 38.4% |
| Cc1ccc(-c2csc(NC3OC(=O)c4ccccc43)n2)cc1 (stereo unspecified) | 30% (active) |
| CC(=O)c1cccc(OCc2cc(C(=O)NC(C)Cc3cccnc3)no2)c1 (stereo unspecified) | 36.9% |
| O=C(/C=C/c1ccco1)NC(=S)Nc1ccccc1Br | 26.6% |
| COc1ccc2[nH]cc(CCN3C(=O)c4ccc(C(=O)O)cc4C3=O)c2c1 | 60.8% (active) |
| CCOc1ccc2nc(N(CCN(C)C)C(=O)c3ccc4ccccc4c3)sc2c1 | 25.9% |
| CCOc1ccc(-n2c(SCC(=O)Nc3ccc(OC)cc3)nc3sc4c(c3c2=O)CCN(C)C4)cc1 | 4.16% |
| C[C@H](NC(=O)[C@@H]1Cc2ccccc2CN1C(=O)OC(C)(C)C)C(=O)NC1CCCC1 | -6.03% |
| COc1ccccc1-c1cc(C(=O)NCCCn2ccnc2)no1 | 24.1% |
| CC(NC(=O)c1cc2cc(Cl)ccc2oc1=N)c1ccccc1 (stereo unspecified) | 23.9% |
| c1csc(-c2nnc(COc3ncnc4sccc34)o2)c1 | 13.6% |
| Fc1cccc(Cl)c1CSc1ccc(-c2ccco2)nn1 | 89% (active) |
| Oc1[nH]c2ccc(Br)cc2c1N=Nc1nn[nH]n1 | 2.43% |
| CCCCn1c(O)c(C(CC)=NCc2ccco2)c(=O)[nH]c1=O | -7.37% |
| Cc1nccn1CC(=O)N/N=C/c1ccc(O)c(O)c1 | -15.2% |
| NC(=O)COc1ccc(NC(=O)c2ccccc2-c2ccccc2)cc1 | -16.2% |
| CCCCNC(=O)CCn1nc(-c2ccc(Cl)cc2)ccc1=O | -6.39% |
| Cc1nc(Cl)cc(N/N=C/c2ccccc2)n1 | 47.5% |
| Cc1ccc2nc(-c3ccncc3)cc(C(=O)Nc3ccc4c(c3)OCCO4)c2c1 | 9.13% |

| Structure (SMILES) | inhibition |
| --- | --- |
| COc1ccc(Cc2nc3ccc(C(=O)NCC4CCOCC4)cc3o2)cc1OC | 37.2% |
| Cc1ccc(-c2nc3ccccc3[nH]2)cc1N | 106% (active) |
| CCSc1nsc(NC(=O)Nc2cccc(C(C)=O)c2)n1 | 41.5% (active) |
| Oc1ccccc1-c1cc(-c2ccc(Cl)cc2)n[nH]1 | 151% (active) |
| Cc1sc2nc(SCCO)n(-c3ccccc3)c(=O)c2c1C | -3.85% |
| Cc1ccc(C)c(NC(=S)NNC(=S)Nc2ccc(C(C)C)cc2)c1 | 50.1% (active) |
| CCc1ccc(OCC2c3cc(OC)c(OC)cc3CCN2C(C)=O)cc1 (stereo unspecified) | -3.8% |
| CC(NC(=O)c1cccc2ccccc12)c1ccc2c(c1)CCCC2 (stereo unspecified) | -3.09% |
| Cc1cc(SCC(=O)c2ccccc2)nc(SCC(=O)c2ccccc2)n1 | 51.3% |
| O=C(CN1C(=O)c2cccc3cccc1c23)Nc1ccccc1 | -7.35% |
| CCn1c(=S)sc2c(=O)n(CC(=O)Nc3cccc(Br)c3)c(C)nc21 | 13.8% |
| CC1CCCCN1C(=O)CCS(=O)(=O)Cc1ccccc1 (stereo unspecified) | 24.6% |
| CCOC(=O)N1CCN(Cc2nc3cc(NC(=O)CC)ccc3n2CC)CC1 | -2.96% |
| Cc1cccc(CN2CCC(CNC(=O)Nc3ccc(F)c(Cl)c3)CC2)c1 | -4.78% |
| COC(CNC(=O)c1ccc2c(c1)ncn2-c1cc(C)cc(C)c1)OC | 4.27% |
| CC(=O)Nc1ccc(C(=O)OCC(=O)Nc2ccc([N+](=O)[O-])cc2C(F)(F)F)cc1 | 14.6% |
| CC(=O)OCC(NC(=O)C(Cc1ccccc1)NC(=O)OC(C)(C)C)C1OC(n2ccc(=O)[nH]c2=O)C(OC(C)=O)C1OC(C)=O (stereo unspecified) | 7.84% |
| Nc1ccccc1C(=O)NC1CCCCNC1=O (stereo unspecified) | 2.5% |
| Cc1cccc(N2CCN(C(=O)c3cccc(S(=O)(=O)N4CCc5ccccc5C4)c3)CC2C)c1 (stereo unspecified) | -8.81% |
| CCOC(=O)C(=O)Nc1nc(-c2ccccc2)c(CC)s1 | -12% |
| CCOc1ccc(NC(=O)c2cccc3c2C(=O)N(CC2CCCO2)C3)cc1 (stereo unspecified) | 11.4% |

| Structure (SMILES) | inhibition |
| --- | --- |
| CCC1=NN2C(=N)/C(=C/c3cc(C)n(-c4ccccc4)c3C)C(=O)N=C2S1 | 6.12% |
| COc1ccc(Cc2nnc(SCC(=O)Nc3ccc(C)c(C)c3)o2)cc1OC | -3.66% |
| O=C(NCc1ccccc1Cl)c1csc2c1CCCCC2 | 11.2% |
| Brc1ccc(-c2noc(-c3ccccc3)n2)o1 | 139% (active) |
| Cc1ccc(S(=O)(=O)Nc2nc(N)n(-c3ccccc3)n2)cc1 | -9.63% |
| O=C(CN1C(=O)/C(=C\c2ccccc2F)SC1=S)Nc1nc2ccccc2s1 | 51.7% (active) |
| COC(=O)C1C(=O)c2c([nH]c(C(=O)OCCSC)c2C)CC1C (stereo unspecified) | 57.7% (active) |
| Cc1cccc(OC(C)C(=O)N2CCc3ccccc3C2)c1 (stereo unspecified) | -13.5% |
| CC(C)c1ccc(OCC(O)CN2CCN(c3ccccn3)CC2)cc1 (stereo unspecified) | -24.5% |
| CCOc1ccc(-n2c(N)c(C(=O)NCC3CCCO3)sc2=S)cc1 (stereo unspecified) | -14.3% |
| CC(C)[C@H](NC(=O)N1c2ccccc2NC(=O)[C@@H]1C(C)C)C(=O)N[C@H](C(=O)O)c1ccccc1 | 3.44% |
| CCC1CCCCN1C(=O)CSc1nc2c(c(=O)n1C)SC(C)C2 (stereo unspecified) | -5.97% |
| COc1ccccc1-n1cnc2cc(NS(=O)(=O)c3ccccc3)ccc21 | 60.3% (active) |
| Cc1cc(S(=O)(=O)NCc2ccccn2)c(Cl)cc1Cl | -4.73% |
| CCOc1ccc(CN(C)C(=O)c2ccc(=O)[nH]c2)cc1 | -3.04% |
| CCCOc1ccc(Cc2c(O)nc(N)[nH]c2=O)cc1C | 1.67% |
| O=C(Cn1cnc2ccccc21)N/N=C/c1ccco1 | 15.9% |
| CCn1c(=O)c(=O)[nH]c2c(=O)oc3ccc(S(=O)(=O)Nc4ccc(OC)cc4)cc3c21 | -7.69% |
| O=C(CCS(=O)(=O)c1ccccc1)NC1CCCC1 | 55.4% (active) |
